Reference: ChEMBL document CHEMBL3988442, “University of Dundee, Small-Polar-MMV Screening Library” (2021)

molecular target: AMP-activated protein kinase, AMPK (Homo sapiens) (UniProt P54646+O43741+P54619+Q9UGJ0+Q9Y478+Q13131+Q9UGI9); assay: AMP-dependent Kinase enzyme assay. An in vitro enzyme assay that detects ADP turnover that is directly proportional to AMPK activity. This uses naive AMPK that is activated during the assay with MK-8722; type: functional; design: scale not given: direction of the effect not stated beside the values; settings: 30 µM

SMILES	Percent Effect
COCCN1CC[C@@H]2O[C@@H](COCC(=O)N3CCCC3)CC[C@@H]21	-6.36%
O=C(c1ccc[nH]1)N1CCCC(c2cc(C(F)(F)F)[nH]n2)C1 (centres undefined)	1.16%
O=C(c1coc(COc2cccc(F)c2)n1)N1CC[C@H](O)[C@@H](O)C1	0.202%
Cc1nnc2n1CCN(CCOc1ccccc1)C2	9.45%
c1ccc(OCCN2CCCC(c3noc(C4CC4)n3)C2)cc1 (centres undefined)	3.25%
Cn1ccc(CN2CCC(OCCc3ccccc3)CC2)cc1=O	-1.45%
COC1COC2(CCN(Cc3ccccc3Cl)CC2)C1 (centres undefined)	7.01%
COc1cccc(S(=O)(=O)N2CCn3cnc(COCC4CC4)c3C2)c1	2.22%
Cc1ncsc1C(=O)N(C)CCc1ccncc1	9.05%
Cc1cc(C)n(C2CCCN(C(=O)Cc3csc(C)n3)C2)n1 (centres undefined)	-2.28%
O=C(NCCNc1cnccn1)N1CCN(Cc2cccnc2)CC1	-3.44%
Cc1cc(NC(=O)NCC(C)O)n(C)n1 (centres undefined)	-8.37%
CCc1nccn1C1CCCN(C(=O)c2cnn(C)c2C2CC2)C1 (centres undefined)	-0.679%
CCOCC(O)CN1CCN(C(=O)c2cccnc2OC)CC1 (centres undefined)	4.2%
O=C(CN1CCc2cncnc2C1)NCCOc1ccccc1	-16.1%
Cc1nc(N2CCCCC2)ncc1C(=O)N1CC(C)(C)[C@@](C)(O)C1	-4.56%
c1cncc(-c2nccc(CN3CCCC3)n2)c1	11.4%
O=C(NC1CCCC1)N1CCCC(c2nccn2Cc2ccncc2)C1 (centres undefined)	2.03%
Cc1cc(CN2CCOC(CN(C)c3cccnn3)C2)no1 (centres undefined)	18.6%
Cn1cc(CNCCn2cccn2)c(-c2cccnc2)n1	-3.89%

SMILES	Percent Effect
O=C1NC2(CCN(C(=O)c3ccccc3)CC2)CC1c1cccnc1 (centres undefined)	-3.55%
Cc1cnn(CC2CCCN2Cc2coc(-c3ccccc3)n2)c1 (centres undefined)	-9.12%
Cc1nc(CN2CCOCC3(CCN(c4cccnc4)CC3)C2)cs1	0.402%
CNS(=O)(=O)c1ccc(C(=O)N2CCCC2Cc2ccccc2)o1 (centres undefined)	1.36%
CN(CCC(F)(F)F)C(=O)[C@H]1CSCN1C(=O)OC(C)(C)C	3.13%
O=C(CN1CCOC(Cn2cccn2)C1)Nc1nncs1 (centres undefined)	-7.65%
CS(=O)(=O)NC1CCCN(C(=O)NCc2cc[nH]n2)C1 (centres undefined)	-5.48%
c1cnc2c(c1)cc(C1CCOCC1)n2CCN1CCOCC1	13.1%
CN(C)C(=O)COCc1cncc2c1CCN(Cc1nccn1C)C2	3.61%
CN(C)S(=O)(=O)N1C[C@@H]2CC[C@H](C1)N(Cc1ccc3nsnc3c1)C2	-22.2%
CN(C)C(CNC(=O)c1cccc(-n2cnnn2)c1)c1ccccc1Cl (centres undefined)	2.54%
Cc1cc(C)n(CC2CN(Cc3cscn3)CCO2)n1 (centres undefined)	-2.52%
Cc1ccc(NC2CCN(C(=O)c3c(C)noc3C)CC2)nn1	0.922%
Cc1nc(N2CCOCC2)nc2c1CCN(C(=O)NC1CCCC1)CC2	-1.67%
CCOc1nnc(CN(C)CC2CCCN2c2cccnn2)s1 (centres undefined)	-1.61%
CN1N=C(C(=O)N(Cc2ccco2)C2CC2)CCC1=O	7.53%
COc1cccc(CNC(CN2CCN(C)CC2)c2ccccc2)c1 (centres undefined)	-4.3%
Cc1csc2c(=O)n3c(nc12)CCN(C(=O)c1cccnc1)CC3	13.3%
CC(C)n1ncc2cc(NC(=O)N3CCC(N4CCCC4)C3)cnc21 (centres undefined)	-12.5%
